# According to PubChem BioAssay:
# For part of these data: Entries with a potency or affinity are not part of this list. Activity calls are given as the source filed them.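 The calls were made as follows, unless noted: active = membrane potential signal rise above negative control mean plus 3 SD in both duplicates, also active in the earlier TRPC4 screen; inactive = the rest.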
# How the values were obtained:
# [1] = system: TRPC4 beta (transient receptor potential cation channel C4), mouse; test: activators of mouse TRPC4 channel, confirmation, cell-based, Fluo4 calcium, HEK293 TRPC4beta/mu-opioid, duplicates, 10 µM (AID 2426;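 active = fluorescence ratio normalized to control raised more than 50% in primary screen plus both repeat runs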;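 as to activation: percent rise of integrated ratio over buffer wells lacking compound which define 0%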); conditions: Fluo4 calcium fluorescence, at 10 µM; stronger effect = higher value
# [2] = system: transient receptor potential cation channel C4 beta (TRPC4), mouse; test: activators of mouse TRPC4 channel, confirmation, cell-based, second round, Fluo4, HEK293 TRPC4beta/mu-opioid, 1 µM (AID 2461;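 active = primary screen active and over 50% activation in each of two duplicate runs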); conditions: Fluo4 calcium fluorescence, at 1 µM; stronger effect = higher value
# [3] = system: TRPC4 (transient receptor potential cation channel C4 beta), mouse; test: positive allosteric modulators of mouse TRPC4, confirmation, cell-based, second round, Fluo-4, HEK293 TRPC4beta/mu-opioid, 1 µM (AID 2554;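 active = primary screen hit whose fluorescence ratio, in both repeats, exceeds the weak agonist control mean by 3 SD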); conditions: DAMGO EC20, Fluo-4 calcium flux, at 1 µM; stronger effect = higher value
# [4] = system: TRPC4 beta (transient receptor potential cation channel C4), mouse; test: positive allosteric modulators of mouse TRPC4, confirmation, cell-based, Fluo-4, HEK293 TRPC4beta/mu-opioid (AID 2555;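 active = primary screen hit whose calcium fluorescence ratio, in both repeats, exceeds the weak agonist control mean by 3 SD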); conditions: DAMGO EC20, Fluo-4 calcium flux, at 10 µM; stronger effect = higher value
# [5] = target: Short transient receptor potential channel 4 (Mus musculus) (UniProt Q9QUQ5); test: inhibitors of mouse TRPC4 channel, confirmation, cell-based, Fluo4, HEK293 TRPC4beta/mu-opioid (AID 2636;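 active = calcium signal cut by more than 3 SD below the full-agonist control yet still positive, in both repeats and the earlier primary screen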); conditions: DAMGO, Fluo4 calcium flux, at 10 µM; stronger effect = higher value
# Chain of Short transient receptor potential channel 4 (Mus musculus) (Q9QUQ5 whole entry, looked up): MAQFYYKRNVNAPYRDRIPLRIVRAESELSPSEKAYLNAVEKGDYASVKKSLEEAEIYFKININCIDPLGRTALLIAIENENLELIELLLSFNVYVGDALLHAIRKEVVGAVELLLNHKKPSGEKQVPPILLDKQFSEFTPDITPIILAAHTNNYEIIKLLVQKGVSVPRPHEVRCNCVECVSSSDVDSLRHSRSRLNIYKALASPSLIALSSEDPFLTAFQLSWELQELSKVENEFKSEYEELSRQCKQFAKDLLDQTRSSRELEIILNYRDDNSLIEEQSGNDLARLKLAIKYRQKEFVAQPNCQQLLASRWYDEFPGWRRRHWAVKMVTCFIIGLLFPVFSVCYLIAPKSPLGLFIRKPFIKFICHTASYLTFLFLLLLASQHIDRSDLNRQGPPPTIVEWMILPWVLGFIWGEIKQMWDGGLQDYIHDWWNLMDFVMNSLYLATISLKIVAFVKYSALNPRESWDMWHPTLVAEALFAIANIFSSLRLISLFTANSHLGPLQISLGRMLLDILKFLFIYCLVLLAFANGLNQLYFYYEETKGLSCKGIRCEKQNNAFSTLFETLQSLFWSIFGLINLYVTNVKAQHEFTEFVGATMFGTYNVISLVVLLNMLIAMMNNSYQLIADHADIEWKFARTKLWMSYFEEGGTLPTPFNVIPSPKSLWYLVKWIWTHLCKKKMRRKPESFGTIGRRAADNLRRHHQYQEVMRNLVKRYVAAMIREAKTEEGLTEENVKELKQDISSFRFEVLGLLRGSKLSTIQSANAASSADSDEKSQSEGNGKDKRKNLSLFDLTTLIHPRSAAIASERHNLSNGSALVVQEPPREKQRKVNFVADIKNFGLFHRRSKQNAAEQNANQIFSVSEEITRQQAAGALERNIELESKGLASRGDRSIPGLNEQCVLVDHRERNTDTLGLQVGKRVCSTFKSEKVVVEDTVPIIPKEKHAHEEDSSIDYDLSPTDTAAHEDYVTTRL
# [6] = target: Short transient receptor potential channel 4 (Mus musculus) (UniProt Q9QUQ5); test: inhibitors of mouse TRPC4 channel, confirmation, cell-based, second round, Fluo4, HEK293 TRPC4beta/mu-opioid, 1 µM (AID 2637;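 active = calcium signal ratio cut to more than 3 SD under the fully stimulated control mean yet still positive, in both repeats and the primary screen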); conditions: Fluo4 calcium flux, DAMGO, at 1 µM; stronger effect = higher value
# [7] = target: Short transient receptor potential channel 4 (Mus musculus) (UniProt Q9QUQ5); test: mouse TRPC4 channel activators, dose response, cell-based, HEK293 TRPC4/mu-opioid, Fluo-4 calcium (AID 434937;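 active = primary screen activator hit with a dose response curve and TRPC4 channel activation at any tested dose; inactive = no activation, no dose response, or not a primary hit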)
# [8] = target: Short transient receptor potential channel 4 (Mus musculus) (UniProt Q9QUQ5); test: TRPC4 positive allosteric modulators, dose response, cell-based, HEK293 TRPC4/mu-opioid, Fluo-4 calcium, EC20 DAMGO (AID 434941;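 active = earlier screen potentiator hit that boosts the TRPC4 ion channel at some dose, with a dose response; inactive = no potentiation, no dose response, or not a prior hit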;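 also: calcium entry triggered by an EC20 dose of DAMGO at the co-expressed mu-opioid receptor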)
# [9] = target: Short transient receptor potential channel 4 (Mus musculus) (UniProt Q9QUQ5); test: mouse TRPC4 channel inhibitors, dose response, cell-based, HEK293 TRPC4/mu-opioid, Fluo-4 calcium (AID 434942;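 active = primary screen inhibitor hit that blocks the TRPC4 channel at some tested dose, yielding a dose curve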)
# [10] = target: Short transient receptor potential channel 6 (Mus musculus) (UniProt Q61143); test: inhibition of mouse TRPC6 channel, confirmation, selectivity assay for TRPC4 inhibitor project, cell-based, HEK293, membrane potential dye, duplicate (AID 434948;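 active = active in primary screen and both duplicates, each dropping signal beyond three positive-control SD with fluorescence still positive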); conditions: HEK293 TRPC6, membrane potential dye fluorescence, at 10 µM, stimulated with maximal-effect acetylcholine; stronger effect = higher value
# Chain of Short transient receptor potential channel 6 (Mus musculus) (Q61143 whole entry, looked up): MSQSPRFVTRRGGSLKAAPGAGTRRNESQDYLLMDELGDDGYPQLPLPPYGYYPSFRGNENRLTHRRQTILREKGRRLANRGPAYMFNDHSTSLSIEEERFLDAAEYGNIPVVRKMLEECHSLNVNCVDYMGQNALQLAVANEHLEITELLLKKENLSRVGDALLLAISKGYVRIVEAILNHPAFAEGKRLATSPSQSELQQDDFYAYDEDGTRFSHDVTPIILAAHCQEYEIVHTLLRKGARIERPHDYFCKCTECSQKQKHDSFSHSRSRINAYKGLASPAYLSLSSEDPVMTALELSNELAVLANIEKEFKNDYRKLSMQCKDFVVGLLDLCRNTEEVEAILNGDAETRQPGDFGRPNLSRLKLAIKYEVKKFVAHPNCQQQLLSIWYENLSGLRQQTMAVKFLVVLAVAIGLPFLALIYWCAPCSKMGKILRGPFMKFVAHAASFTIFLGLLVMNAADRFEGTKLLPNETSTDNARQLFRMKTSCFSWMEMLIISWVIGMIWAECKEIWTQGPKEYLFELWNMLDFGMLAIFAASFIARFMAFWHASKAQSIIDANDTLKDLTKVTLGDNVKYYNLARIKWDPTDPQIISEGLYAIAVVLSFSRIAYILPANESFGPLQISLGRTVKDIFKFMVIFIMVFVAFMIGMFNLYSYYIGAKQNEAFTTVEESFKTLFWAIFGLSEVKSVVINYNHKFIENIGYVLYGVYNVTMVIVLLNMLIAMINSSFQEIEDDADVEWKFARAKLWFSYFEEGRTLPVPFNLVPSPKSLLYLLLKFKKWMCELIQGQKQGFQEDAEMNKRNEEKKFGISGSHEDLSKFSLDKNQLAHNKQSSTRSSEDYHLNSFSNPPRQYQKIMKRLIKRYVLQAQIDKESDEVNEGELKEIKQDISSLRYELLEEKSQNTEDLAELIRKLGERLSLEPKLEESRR
# [11] = target: Short transient receptor potential channel 6 (Mus musculus) (UniProt Q61143); test: activation of mouse TRPC6 channel, confirmation, selectivity assay for TRPC4 activator project, cell-based, HEK293, membrane potential dye, duplicate (AID 434950); conditions: HEK293 TRPC6, membrane potential fluorescence, at 10 µM; stronger effect = higher value;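 as to activation: 0% = buffer only wells and 100% = acetylcholine maximal-effect wells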
# [12] = target: Short transient receptor potential channel 6 (Mus musculus) (UniProt Q61143); test: TRPC6 potentiation by TRPC4 potentiator hits, confirmation, selectivity assay for TRPC4 potentiator project, HEK293 cells, membrane potential dye, duplicate (AID 434952;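 active = compound raising the membrane signal above positive-control mean plus 3 SD in both repeats, and a primary screen hit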); conditions: HEK293 TRPC6, membrane potential dye fluorescence, at 10 µM, maximal acetylcholine added after compound; stronger effect = higher value
# [13] = target: Short transient receptor potential channel 4 (Mus musculus) (UniProt Q9QUQ5); test: calcium flux activators in TRPC4/5HT1a cells, counter-screen for TRPC4 activator project, cell-based, second counter screen, HEK293 TRPC4/5HT1a, Fluo-4 (AID 434977;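 active = calcium signal rise above buffer-control mean plus 5 SD in both duplicates, and also a hit in the primary screen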); conditions: Fluo-4 calcium flux, at 10 µM; stronger effect = higher value
# [14] = calcium flux inhibitors in TRPC4/5HT1a cells, confirmation, counter-screen for TRPC4 inhibitor project, cell-based, second counter screen, HEK293 TRPC4/5HT1a, Fluo-4 (AID 434978;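 active = primary screen active whose calcium signal fell more than 3 SD beyond the full-serotonin control mean in both duplicate plates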;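 also: serotonin given first at submaximal then at maximal dose after compound preincubation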); conditions: Fluo-4 calcium flux, at 10 µM, serotonin added to trigger calcium flux; stronger effect = higher value
# [15] = system: TRPC4 (mouse), co-expressed with 5HT1a in HEK293; test: calcium flux potentiators in TRPC4/5HT1a cells, confirmation, counter-screen for TRPC4 potentiator project, cell-based, second counter screen, HEK293 TRPC4/5HT1a, Fluo-4 (AID 434979;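 active = signal rise over 3 SD above mean of control wells given weak agonist, in both repeats and first screen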); conditions: Fluo-4 calcium flux, at 10 µM, serotonin added at its EC20 dose; stronger effect = higher value
# [16] = calcium flux activation in mu-opioid HEK293 cells, confirmation, counter-screen for TRPC4 activator project, cell-based, HEK293 mu-opioid receptor line (AID 449723;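 active = hit in primary screen, with calcium signal over 5 SD above buffer well mean in both duplicates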;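 also: counter screen cells carry the mu-opioid receptor alone and lack TRPC4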); conditions: Fluo-4 calcium fluorescence, at 10 µM; stronger effect = higher value
# [17] = calcium flux enhancement in mu-opioid HEK293 cells, confirmation, counter-screen for TRPC4 allosteric potentiator project, cell-based, HEK293 mu-opioid receptor line (AID 449724;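 active = calcium signal rise more than 3 SD above the low-dose agonist control mean, in both duplicate plates and the primary screen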); conditions: Fluo-4 calcium flux, at 10 µM, compound added before EC20 DAMGO stimulus; stronger effect = higher value
smiles,measurement,setting,value
Cc1c(N2C(=O)/C(=C\C3CC=CCC3)SC2=S)c(=O)n(-c2ccccc2)n1C (stereo not given),outcome,[1],inactive
same,outcome,[2],inactive
same,outcome,[3],inactive
same,outcome,[4],inactive
same,outcome,[5],inactive
same,outcome,[6],inactive
same,outcome,[7],inactive
same,outcome,[8],inactive
same,outcome,[9],inactive
same,outcome,[10],inactive
same,outcome,[11],inactive
same,outcome,[12],inactive
same,outcome,[13],inactive
same,outcome,[14],inactive
same,outcome,[15],inactive
same,outcome,[16],inactive
same,outcome,[17],inactive
COc1cc(/C=C2\C(=O)ON=C2c2ccccc2)cc(Cl)c1O,outcome,[1],inactive
same,outcome,[2],inactive
same,outcome,[3],inactive
same,outcome,[4],inactive
same,inhibition,[5],76% (active)
same,outcome,[6],inactive
same,outcome,[7],inactive
same,outcome,[8],inactive
same,outcome,[9],inactive
same,outcome,[10],inactive
same,outcome,[11],inactive
same,outcome,[12],inactive
same,outcome,[13],inactive
same,outcome,[14],inactive
same,outcome,[15],inactive
same,outcome,[16],inactive
same,outcome,[17],inactive
CC(C)CCn1c(N2CCN(c3cccc(Cl)c3)CC2)nc2c1c(=O)[nH]c(=O)n2C,outcome,[1],inactive
same,outcome,[2],inactive
same,outcome,[3],inactive
same,outcome,[4],inactive
same,outcome,[5],inactive
same,outcome,[6],inactive
same,outcome,[7],inactive
same,outcome,[8],inactive
same,outcome,[9],inactive
same,outcome,[10],inactive
same,outcome,[11],inactive
same,outcome,[12],inactive
same,outcome,[13],inactive
same,outcome,[14],inactive
same,outcome,[15],inactive
same,outcome,[16],inactive
same,outcome,[17],inactive
CC(=O)N1N=C(c2c(-c3ccccc3)c3cc(C)ccc3[nH]c2=O)CC1c1ccco1 (stereo not given),outcome,[1],inactive
same,outcome,[2],inactive
same,outcome,[3],inactive
same,potentiation,[4],10% (active)
same,outcome,[5],inactive
same,outcome,[6],inactive
same,outcome,[7],inactive
same,outcome,[8],inactive
same,outcome,[9],inactive
same,outcome,[10],inactive
same,outcome,[11],inactive
same,"potentiation, percent of control",[12],186% (active)
same,outcome,[13],inactive
same,outcome,[14],inactive
same,potentiation,[15],15.5% (active)
same,outcome,[16],inactive
same,outcome,[17],inactive
CC(=O)Oc1ccc(NC(=O)CCC2CCCCC2)c(C(=O)O)c1,outcome,[1],inactive
same,outcome,[2],inactive
same,outcome,[3],inactive
same,outcome,[4],inactive
same,inhibition,[5],68% (active)
same,outcome,[6],inactive
same,outcome,[7],inactive
same,outcome,[8],inactive
same,outcome,[9],inactive
same,outcome,[10],inactive
same,outcome,[11],inactive
same,outcome,[12],inactive
same,outcome,[13],inactive
same,outcome,[14],inactive
same,outcome,[15],inactive
same,outcome,[16],inactive
same,outcome,[17],inactive
O=S(=O)(NCCSc1nnc(-c2ccco2)n1-c1ccccc1)c1ccccc1,outcome,[1],inactive
same,outcome,[2],inactive
same,outcome,[3],inactive
same,outcome,[4],inactive
same,outcome,[5],inactive
same,outcome,[6],inactive
same,outcome,[7],inactive
same,outcome,[8],inactive
same,outcome,[9],inactive
same,outcome,[10],inactive
same,outcome,[11],inactive
same,outcome,[12],inactive
same,outcome,[13],inactive
same,outcome,[14],inactive
same,outcome,[15],inactive
same,outcome,[16],inactive
same,outcome,[17],inactive
Cc1cc(OCC(=O)N2CCCC2)cc(C)c1Cl,outcome,[1],inactive
same,outcome,[2],inactive
same,outcome,[3],inactive
same,outcome,[4],inactive
same,outcome,[5],inactive
same,outcome,[6],inactive
same,outcome,[7],inactive
same,outcome,[8],inactive
same,outcome,[9],inactive
same,outcome,[10],inactive
same,activation,[11],38% (active)
same,outcome,[12],inactive
same,outcome,[13],inactive
same,outcome,[14],inactive
same,outcome,[15],inactive
same,outcome,[16],inactive
same,outcome,[17],inactive
CN(C)CCCNc1c2c(nc3cc(-c4cccc(F)c4)nn13)CCC2,activation,[1],81% (active)
same,outcome,[2],inactive
same,outcome,[3],inactive
same,outcome,[4],inactive
same,outcome,[5],inactive
same,outcome,[6],inactive
same,outcome,[7],inactive
same,outcome,[8],inactive
same,outcome,[9],inactive
same,outcome,[10],inactive
same,outcome,[11],inactive
same,outcome,[12],inactive
same,outcome,[13],inactive
same,outcome,[14],inactive
same,outcome,[15],inactive
same,outcome,[16],inactive
same,outcome,[17],inactive
COc1ccc(C(CNC(=O)C2CC2)N(C)C)cc1 (stereo not given),outcome,[1],inactive
same,outcome,[2],inactive
same,outcome,[3],inactive
same,outcome,[4],inactive
same,outcome,[5],inactive
same,outcome,[6],inactive
same,outcome,[7],inactive
same,outcome,[8],inactive
same,outcome,[9],inactive
same,outcome,[10],inactive
same,outcome,[11],inactive
same,outcome,[12],inactive
same,outcome,[13],inactive
same,outcome,[14],inactive
same,outcome,[15],inactive
same,outcome,[16],inactive
same,outcome,[17],inactive
O=C(NCCCN1CCCC1=O)c1ccc(CNS(=O)(=O)c2ccc(F)cc2)cc1,outcome,[1],inactive
same,outcome,[2],inactive
same,outcome,[3],inactive
same,outcome,[4],inactive
same,outcome,[5],inactive
same,outcome,[6],inactive
same,outcome,[7],inactive
same,outcome,[8],inactive
same,outcome,[9],inactive
same,outcome,[10],inactive
same,outcome,[11],inactive
same,outcome,[12],inactive
same,outcome,[13],inactive
same,outcome,[14],inactive
same,potentiation,[15],14.7% (active)
same,outcome,[16],inactive
same,outcome,[17],inactive
COC(=O)c1ccccc1N=Nc1c(C)[nH][nH]c1=O,outcome,[1],inactive
same,outcome,[2],inactive
same,outcome,[3],inactive
same,potentiation,[4],73% (active)
same,outcome,[5],inactive
same,outcome,[6],inactive
same,outcome,[7],inactive
same,outcome,[8],inactive
same,outcome,[9],inactive
same,outcome,[10],inactive
same,outcome,[11],inactive
same,outcome,[12],inactive
same,outcome,[13],inactive
same,outcome,[14],inactive
same,potentiation,[15],14.7% (active)
same,outcome,[16],inactive
same,outcome,[17],inactive
Cc1ccc(C2(CCNC(C)c3cccs3)CCOC(C(C)C)C2)cc1 (stereo not given),outcome,[1],inactive
same,outcome,[2],inactive
same,outcome,[3],inactive
same,outcome,[4],inactive
same,outcome,[5],inactive
same,outcome,[6],inactive
same,outcome,[7],inactive
same,outcome,[8],inactive
same,outcome,[9],inactive
same,outcome,[10],inactive
same,activation,[11],69% (active)
same,outcome,[12],inactive
same,outcome,[13],inactive
same,outcome,[14],inactive
same,outcome,[15],inactive
same,outcome,[16],inactive
same,outcome,[17],inactive
Cc1c(CCOC(=O)c2ccccc2)sc[n+]1CC(=O)c1ccc(Br)cc1,outcome,[1],inactive
same,outcome,[2],inactive
same,outcome,[3],inactive
same,outcome,[4],inactive
same,outcome,[5],inactive
same,outcome,[6],inactive
same,outcome,[7],inactive
same,outcome,[8],inactive
same,outcome,[9],inactive
same,outcome,[10],inactive
same,outcome,[11],inactive
same,outcome,[12],inactive
same,outcome,[13],inactive
same,outcome,[14],inactive
same,outcome,[15],inactive
same,outcome,[16],inactive
same,outcome,[17],inactive
COc1ccc(CN2CCN(c3nc4ccccc4s3)CC2)cc1,outcome,[1],inactive
same,outcome,[2],inactive
same,outcome,[3],inactive
same,outcome,[4],inactive
same,outcome,[5],inactive
same,outcome,[6],inactive
same,outcome,[7],inactive
same,outcome,[8],inactive
same,outcome,[9],inactive
same,outcome,[10],inactive
same,outcome,[11],inactive
same,outcome,[12],inactive
same,outcome,[13],inactive
same,outcome,[14],inactive
same,potentiation,[15],12.4% (active)
same,outcome,[16],inactive
same,outcome,[17],inactive
CSCC(C)N1CCC(CO)(CCCc2ccccc2)CC1 (stereo not given),outcome,[1],inactive
same,outcome,[2],inactive
same,outcome,[3],inactive
same,outcome,[4],inactive
same,outcome,[5],inactive
same,outcome,[6],inactive
same,outcome,[7],inactive
same,outcome,[8],inactive
same,outcome,[9],inactive
same,outcome,[10],inactive
same,outcome,[11],inactive
same,outcome,[12],inactive
same,outcome,[13],inactive
same,outcome,[14],inactive
same,outcome,[15],inactive
same,outcome,[16],inactive
same,outcome,[17],inactive
